SMILES strings stand for the structures. Hit rate of the full screen: of about 320,000 compounds, about 22,000 (6.9%) were called active. Another 27% or so got no clear call; they are omitted. The sample as a whole holds a higher share of actives than the screen did. Unmarked numbers belong to inactive results. Calls come from the whole dose curve; as a rule, active = well fitted inhibition curve with a large enough effect; inconclusive = small, poorly fitted or top-dose-only effect, or another doubt; inactive = no such curve, though single readings can be large or run the other way.
% is set by controls: 0 for no effect and ±100 for the full control effect; potency is the fitted concentration of half-maximal effect.

The nature of this test: Primary qHTS for delayed death inhibitors of the malarial parasite plastid, 96 hour incubation. The note with it: P. falciparum luciferase reporter growth; series mostly up to 28.7 µM; activity change, negative = inhibition: at the top concentration. An outline of the steps:
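P. falciparum expressing integrated firefly luciferase, in erythrocytes at 2% hematocrit, 0.05% parasitemia, incubated with compounds 96 h at 37 C, 5% CO2. Growth inhibition read as loss of luminescence; two-generation exposure targets delayed-death apicoplast inhibitors.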
(In general: Quantitative high-throughput screening tests each substance at several concentrations.)
In the case of `O=c1c(-c2cccc(Cl)c2)c[nH]n1-c1ccccc1`, the Potency is 7.38 µM (active).

As to `N#Cc1cccc(NC(=O)CCC2CCCC2)c1`, the “activity change, negative = inhibition” value is 10.9%.

Take `COC(=O)C1=CN(c2ccc(F)c(F)c2)C=C(C(=O)OC)C1c1ccc([N+](=O)[O-])cc1`: the “activity change, negative = inhibition” value is 0%.

Turning to `COc1ccc(C(C(=O)NC2CCCCC2)N(C(=O)c2snc(C(N)=O)c2N)c2ccccc2OC)cc1` (stereo unspecified), the “activity change, negative = inhibition” value is 19.6%.

As to `CC1(C)CC(=O)C=C(c2ccc(Cl)c(C(F)(F)F)c2)C1`, the Potency is 5.86 µM (active).

As for `COc1cccc(N(C(=O)C2COc3ccccc3O2)C(C(=O)NC2CCCCC2)c2ccc(O)cc2)c1` (stereo unspecified), the “activity change, negative = inhibition” value was 34.2%.

On to `COc1ccc(CCNC(=O)COC(=O)C2CCCCC2)cc1`, for which the “activity change, negative = inhibition” value is 37.9%.

Take `CC1(OC(=O)CCc2ccccc2)C(=O)C=C2C=C(c3ccc(C#N)cc3)N(CCc3ccccn3)C=C2C1=O` (stereo unspecified): the Potency is 13.1 µM (active).

`CC(=O)c1ccc(S(=O)(=O)NC2CC(=O)N(c3ccc4c(c3)OCCO4)C2)cc1` (stereo unspecified): the “activity change, negative = inhibition” value was -18.6%.

For `CCOc1ccc(C(=O)CCN2CCOCC2)cc1`, the “activity change, negative = inhibition” value is -16.3%.

For the compound `CCN1CCN(C(=O)C2CCN(S(=O)(=O)c3cc(Cl)ccc3Cl)CC2)CC1`, the “activity change, negative = inhibition” value is 17.3%.

Consider `COc1ccccc1N(C)C(=O)c1cc(S(=O)(=O)N2CCc3ccccc32)cn1C`, for which the “activity change, negative = inhibition” value was 0.199%.

For `Cc1ccc(S(=O)(=O)NNC(=S)NC(C)(C)C)cc1`, the “activity change, negative = inhibition” value was -0.316%.

In the case of `COC(=O)C1=C(C)NC2=C(C(=O)c3ccccc32)C1c1ccc(-c2ccc(C(=O)O)cc2)o1` (stereo unspecified), the “activity change, negative = inhibition” value is 6.59%.

In the case of `CC1CC(C)CN(S(=O)(=O)c2ccc(C(=O)NN3CCOCC3)cc2)C1` (stereo unspecified), the “activity change, negative = inhibition” value is 3.68%.

For `NC(=O)C1CCCN(CC(=O)N2CCN(c3ccccc3)CC2)C1` (stereo unspecified), the “activity change, negative = inhibition” value was 10.1%.

On to `Cc1cccc(NC(=S)NC(=O)c2ccc(Br)o2)c1`, for which the “activity change, negative = inhibition” value was 48.5%.

Regarding `O=C(NNC(=O)c1ccccc1[N+](=O)[O-])Nc1ccccc1C(F)(F)F`, the Potency was 11.7 µM (active).

`N#CCCN1CCN(S(=O)(=O)c2ccc(S(=O)(=O)N3CCCC3)cc2)CC1`: the “activity change, negative = inhibition” value was 13.4%.

`Cc1c(CN2CCC(n3nccc3NC(=O)CCc3ccccc3)CC2)cnn1C`: the “activity change, negative = inhibition” value was -5.6%.

Consider `CC(NC(=O)c1cc(=O)[nH]c2ccccc12)c1ccc(F)cc1F` (stereo unspecified), for which the “activity change, negative = inhibition” value was -2.79%.

With `COc1ccc(-c2csc(NC(=O)COC(=O)c3ccc(Br)o3)n2)cc1`, the “activity change, negative = inhibition” value was 212%.

Consider `COc1ccc(OC)c(S(=O)(=O)N(C)CC(=O)N2CCN(c3ccccc3)CC2)c1`, for which the “activity change, negative = inhibition” value is 3.74%.

Turning to `Cn1c(O)c(C=Nc2ccc3c(c2)CCC3)c(=O)n(C)c1=O`, the “activity change, negative = inhibition” value was -0.84%.

Consider `COc1ccc(S(=O)(=O)NNC(=O)Nc2ccc(C)cc2)c(OC)c1`, for which the “activity change, negative = inhibition” value was 16.2%.

`CCOC(=O)C1=C(CN2CCCCCC2)NC(=O)NC1c1cccc([N+](=O)[O-])c1` (stereo unspecified): the “activity change, negative = inhibition” value was -14.6%.

For the compound `CCN(CC(=O)Nc1ccccc1C(F)(F)F)C(=O)CSCc1c(C)noc1C`, the “activity change, negative = inhibition” value is 40.3%.

With `COc1ccc(CNc2nnnn2C)cc1`, the “activity change, negative = inhibition” value is -14.9%.

Turning to `CCOc1ccc(NC(=O)CCC(=O)N/N=C/c2ccc([N+](=O)[O-])s2)cc1`, the Potency was 4.15 µM (active).

Consider `CCCCn1c(N)c(N(CC)C(=O)c2ccccc2C(F)(F)F)c(=O)[nH]c1=O`, for which the “activity change, negative = inhibition” value is 14.2%.

As for `COCCNc1nnc(SCC(=O)NNC(=O)c2ccco2)s1`, the “activity change, negative = inhibition” value is -15.4%.

Turning to `COc1ccc(C(=O)CCc2ccccc2O)c(OC)c1`, the “activity change, negative = inhibition” value is 46.9%.

Turning to `O=C(Cc1cccs1)N(CC1CCCO1)C1(C(=O)NC2CCCCC2)CCCCC1` (stereo unspecified), the “activity change, negative = inhibition” value was 0%.

As to `CC(=O)c1nn(-c2cccc(Br)c2)cc1C(=O)c1cccc2ccccc12`, the Potency is 6.57 µM (active).

For `Cc1ccc(C)c(NS(=O)(=O)c2ccc(OCC(=O)NCc3cccnc3)cc2)c1`, the “activity change, negative = inhibition” value was 5.79%.

For the compound `O=C(Nc1ccccc1[N+](=O)[O-])C1C(c2ccccc2)=C1c1ccccc1`, the Potency was 13.1 µM (active).

With `O=C(CCNC(=O)c1ccc(Br)cc1)NCCCc1ccccc1`, the “activity change, negative = inhibition” value was 20.7%.

As to `Cn1c2c(c(=O)n(C)c1=O)C(c1cccc(F)c1)C(C#N)=C(N)O2` (stereo unspecified), the “activity change, negative = inhibition” value was 21.7%.

For the compound `COc1ccc(CCNC(=O)CSc2nnc(-c3cccc(F)c3)o2)cc1OC`, the “activity change, negative = inhibition” value is 278%.

Take `CC(C)C(c1nnnn1C1CCCCC1)N1CCN(C(=O)c2ccco2)CC1` (stereo unspecified): the “activity change, negative = inhibition” value was -2%.

With `CCOC(=O)c1[nH]c2ccc(OC)cc2c1NC(=O)CCN1CCN(Cc2ccccc2)CC1`, the “activity change, negative = inhibition” value is 74.3%.

Regarding `O=C(Nc1nnc(-c2ccc(F)cc2)s1)c1c(F)cccc1Cl`, the “activity change, negative = inhibition” value is 15.7%.

On to `CCc1c(C)nc(N)n2c(SCC(=O)NC3CCCCC3)nnc12`, for which the “activity change, negative = inhibition” value is 41.3%.

Take `Cc1ccc(NC(=O)COc2ccc(-n3ccnc3)cc2)cc1Cl`: the Potency is 2.94 µM (active).

Take `O=C(CN1CCCCCC1)Nc1ccc(Br)cc1Br`: the “activity change, negative = inhibition” value is 55.1%.

As to `COc1ccc2c(c1)C(C)=CC(C)(C)N2C(=O)Nc1ccccc1`, the Potency is 10.4 µM (active).

Regarding `CCOC(=O)C1=C(C)NC(=O)NC1c1ccccc1` (stereo unspecified), the “activity change, negative = inhibition” value is -18.4%.

Consider `COC(=O)C1=C(c2ccc(F)cc2OCc2ccccc2)C[C@@H]2CC[C@H]1N2C(=O)NCc1ccc2[nH]ccc2c1`, for which the Potency is 5.86 µM (active).

For the compound `COc1cc(C2NC(=O)NC(c3ccccc3)=C2C(C)=O)c(Br)cc1OCC(N)=O` (stereo unspecified), the “activity change, negative = inhibition” value is 10.2%.

With `C/C(CCC(=O)OC[C@H]1O[C@H](C#Cc2ccccc2)C=C[C@@H]1Oc1ccc(C)cc1)=N\OC[C@@H](O)[C@H]1O[C@@H]2OC(C)(C)O[C@@H]2[C@H]1O`, the Potency was 13.1 µM (active).

Turning to `O=C(N/N=C/c1sc(N2CCCCC2)nc1-c1cccs1)c1cccnc1`, the Potency is 2.08 µM (active).

(Values after PubChem BioAssay AID504834 (National Center for Advancing Translational Sciences (NCATS), 2011).)
